# Laboratory results from PubChem BioAssay (NCATS).
# Records with an inconclusive call do not appear. Where a call stands in place of a potency, no number is given. Activity calls are given as the source filed them. Unless noted, calls come from the whole dose curve; as a rule, active = well fitted curve in the direction sought with a large enough effect; inconclusive = small, poorly fitted or top-dose-only effect, or another doubt; inactive = no such curve, though single readings can be large; an effect the other way counts as inactive or inconclusive.
# Key:
# [1] = Confirmation and Secondary Assay for Modulators of Hemoglobin Beta Chain Splicing at IVS2 654 locus (AID 910);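 note: HeLa cells stably carrying EGFP split by mutant beta-globin IVS2-654 intron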
# In short: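 HeLa cells stably expressing EGFP interrupted by β-globin IVS2-654 intron, seeded overnight in Opti-MEM/2% FCS, then treated 2 days at 37 °C. Restored splicing read as total peak GFP intensity per well by laser scanning cytometry (488 nm excitation, 500–520 nm emission); 500 nM antisense PNA as control.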
# [2] = Confirmation and Secondary Assay for Modulators of Hemoglobin Beta Chain Splicing at IVS2 705 locus (AID 930);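 note: HeLa cells stably expressing the EGFP-705 splicing reporter; GFP fluorescence per well restored by corrected splicing of the IVS2-705 intron in EGFP; series mostly up to about 46 µM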
# In short: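 Read-out: total peak GFP fluorescence per well (488 nm excitation, 500-520 nm emission) by laser-scanning cytometry. Cells: HeLa EGFP-705 splicing reporter, 2 days compound exposure in Optimem/2% FCS.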
# [3] = qHTS Assay for Identification of Small Molecule Agonists for Thrombopoietin (TPO) Signaling Pathway (AID 917)
# In short: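 We measured Glycoprotein IIb promoter–luciferase output in IL-3-starved Ba/F3 murine cells expressing the human TPO receptor after 24 hrs at 37 C with compounds and 26 pM TPO.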
# [4] = biological target: Muscarinic acetylcholine receptor M1 (Rattus norvegicus) (UniProt P08482); assay: qHTS Assay for Antagonists of Acetylcholine Muscarinic M1 Receptor: Kinetic Measurement of Intracellular Calcium Response (AID 943); note: nearly all actives have a fitted effect of over 75% in size; note: potency is the fitted concentration of half-maximal effect
# In short: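 Intracellular calcium flux, recorded with Fluo-4 in a kinetic plate reader, served as signal; the response to carbachol at EC80 (100 nM final) was taken as maximal over minimal fluorescence after a 10 min compound pre-incubation in rat M1-CHO cells.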
# [5] = biological target: Muscarinic acetylcholine receptor M1 (Rattus norvegicus) (UniProt P08482); assay: qHTS Assay for Antagonists of Acetylcholine Muscarinic M1 Receptor: Measurement of IP-One Response (AID 944); note: nearly all actives have a fitted effect of over 75% in size; note: potency is the fitted concentration of half-maximal effect
# In short: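 Steps: plate transfected CHO-M1 cells overnight; add test compound, 10 min; add carbachol (200 nM, EC80) in stimulation buffer with LiCl; incubate 30 min; add labelled IP1 tracer and anti-IP1 antibody in lysis buffer; read HTRF after 10 min.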
# [6] = biological target: Pyruvate kinase (Leishmania mexicana) (UniProt Q27686); assay: qHTS Validation Assay for Inhibitors of Leishmania Mexicana Pyruvate Kinase (AID 945)
# In short: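 Luminescent ATP detection (PKLight) after a 1 h room-temperature reaction of 0.2 nM LmPYK E451W mutant with 0.5 mM PEP and 0.1 mM ADP at pH 7.2. Activity is normalized to DMSO-only control wells.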
# [7] = biological target: Pyruvate kinase PKM (Homo sapiens) (UniProt P14618); assay: qHTS Assay for Activators of Human Muscle Pyruvate Kinase (AID 954; active = well fitted curve in the direction sought with a large enough effect, not every such curve was filed as active)
# In short: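 Purified human PKM2 (0.1 nM) with 0.5 mM PEP (Km) and 0.1 mM ADP in 50 mM imidazole pH 7.2, KCl, MgCl2, 1 h at room temperature; ATP formed read by coupled luciferase luminescence. Normalized to no-enzyme/110 uM thiadiazolimine inhibition; 0.3 nM enzyme column for activation.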
# [8] = qHTS Assay for Identification of Small Molecule Agonists for Hypoxia Response Element Signaling Pathway (AID 914; active = well fitted activation curve with a large enough effect in the signal ratio, with a control signal flat, not every such curve was filed as active; the % refers to the signal ratio; note: potency is the fitted concentration of half-maximal effect); conditions: ME-180 (cervical carcinoma) HRE-bla reporter, beta-lactamase ratio, CoCl2, 17 h; activation: active compounds read high
# In short: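 HRE-bla ME-180 cells, overnight plating in Opti-MEM with 0.5% dialyzed FBS; cpd titration + EC50 CoCl2, 17 h, 37 degrees Celsius; CCF4 2.5 h RT; 460/530 nm ratio; AC50.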
# [9] = qHTS Assay for Identification of Small Molecule Antagonists for Thrombopoietin (TPO) Signaling Pathway (AID 918); conditions: TPO-dependent cell signaling reporter, antagonist mode; note: potency is the fitted concentration of half-maximal effect; nearly all actives have a fitted effect of over 60% in size
# In short: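 First, Ba/F3 reporter cells expressing human TPO receptor were held overnight without IL-3. Next, compound and 26 pM TPO were added. After 24 hrs incubation at 37 C, luciferase luminescence under the Glycoprotein IIb promoter was recorded.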
# Pyruvate kinase (Leishmania mexicana), sequence (Q27686 2-499 E452W): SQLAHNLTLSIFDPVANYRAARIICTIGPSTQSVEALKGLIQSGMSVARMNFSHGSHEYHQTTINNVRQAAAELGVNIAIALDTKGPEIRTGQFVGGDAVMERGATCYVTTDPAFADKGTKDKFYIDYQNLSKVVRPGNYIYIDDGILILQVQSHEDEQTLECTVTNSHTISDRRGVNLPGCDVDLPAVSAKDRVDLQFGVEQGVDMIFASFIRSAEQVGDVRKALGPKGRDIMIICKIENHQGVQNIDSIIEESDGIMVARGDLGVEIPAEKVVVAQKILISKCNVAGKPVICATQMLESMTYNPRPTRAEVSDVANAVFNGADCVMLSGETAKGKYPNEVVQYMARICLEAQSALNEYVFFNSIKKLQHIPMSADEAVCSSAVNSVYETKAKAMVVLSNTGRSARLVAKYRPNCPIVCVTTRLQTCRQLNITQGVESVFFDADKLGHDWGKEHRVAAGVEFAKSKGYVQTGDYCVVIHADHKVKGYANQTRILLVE
# Muscarinic acetylcholine receptor M1 (Rattus norvegicus), sequence (P08482 whole entry, looked up): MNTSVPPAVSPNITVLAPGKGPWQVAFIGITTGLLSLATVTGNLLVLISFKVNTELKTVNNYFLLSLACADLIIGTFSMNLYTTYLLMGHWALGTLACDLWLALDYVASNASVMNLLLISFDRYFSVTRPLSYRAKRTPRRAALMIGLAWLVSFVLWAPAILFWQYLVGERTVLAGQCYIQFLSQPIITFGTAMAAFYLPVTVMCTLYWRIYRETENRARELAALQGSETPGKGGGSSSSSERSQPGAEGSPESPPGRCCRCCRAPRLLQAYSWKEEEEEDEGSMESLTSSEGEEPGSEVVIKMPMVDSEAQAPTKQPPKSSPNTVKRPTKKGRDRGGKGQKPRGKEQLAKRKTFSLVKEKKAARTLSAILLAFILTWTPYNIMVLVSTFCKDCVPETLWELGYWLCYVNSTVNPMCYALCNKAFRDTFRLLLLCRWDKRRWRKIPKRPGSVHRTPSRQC
# Pyruvate kinase PKM (Homo sapiens), sequence (P14618 whole entry, looked up): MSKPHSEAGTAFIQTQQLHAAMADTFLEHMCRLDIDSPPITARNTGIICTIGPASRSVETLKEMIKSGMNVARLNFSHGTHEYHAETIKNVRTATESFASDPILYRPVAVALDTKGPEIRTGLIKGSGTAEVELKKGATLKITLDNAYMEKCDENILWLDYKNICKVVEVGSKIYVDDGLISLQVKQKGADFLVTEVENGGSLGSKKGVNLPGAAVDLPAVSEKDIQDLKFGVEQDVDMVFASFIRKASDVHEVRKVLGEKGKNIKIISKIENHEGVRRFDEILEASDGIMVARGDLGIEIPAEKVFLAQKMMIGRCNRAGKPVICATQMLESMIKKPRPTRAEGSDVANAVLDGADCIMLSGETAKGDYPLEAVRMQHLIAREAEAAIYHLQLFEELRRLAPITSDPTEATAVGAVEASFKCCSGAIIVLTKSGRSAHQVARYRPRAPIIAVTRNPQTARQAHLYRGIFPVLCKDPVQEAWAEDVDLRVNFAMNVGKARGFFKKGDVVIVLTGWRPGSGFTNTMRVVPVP
smiles,measurement,setting,value
c1ccc(C2CN3CCSC3=N2)cc1 (stereo not given),Potency,[1],inactive
same,outcome,[2],inactive
N[C@@H](CS(=O)O)C(=O)O,Potency,[3],inactive
same,Potency,[4],inactive
same,Potency,[5],inactive
same,Potency,[6],inactive
same,outcome,[7],inactive
CC(C)(CO)Cc1cc(C(C)(C)C)c(O)c(C(C)(C)C)c1,Potency,[8],12.6 µM (active)
same,Potency,[3],inactive
same,Potency,[4],inactive
same,Potency,[5],inactive
same,Potency,[6],inactive
same,outcome,[7],inactive
N#C/C(=C\c1ccc(O)c(O)c1)C(=O)NCCc1ccccc1,Potency,[4],inactive
same,Potency,[6],inactive
same,outcome,[7],inactive
COc1cc(CC(=O)O)ccc1O,Potency,[3],inactive
same,Potency,[5],inactive
same,Potency,[6],inactive
same,outcome,[7],inactive
O=c1ccc2c(OCCCCc3ccccc3)c3ccoc3cc2o1,Potency,[3],inactive
same,Potency,[6],inactive
same,outcome,[7],inactive
Fc1ccc(CN(C2=NCCN2)c2c(Cl)cccc2Cl)cc1,Potency,[3],inactive
same,Potency,[6],inactive
same,outcome,[7],inactive
COc1ccccc1N1CCN(CCCCNC(=O)c2ccc3ccccc3c2)CC1,Potency,[6],inactive
same,outcome,[7],inactive
Nc1ncnc2c1ncn2C1CCCC1,Potency,[4],inactive
same,Potency,[5],inactive
same,Potency,[6],inactive
same,outcome,[7],inactive
CC(C)(C)c1cc(/C=C(\C#N)C(N)=S)cc(C(C)(C)C)c1O,Potency,[6],inactive
same,outcome,[7],inactive
CN1CCN(c2nc3cc(C(F)(F)F)ccc3n3cccc23)CC1,Potency,[4],inactive
same,Potency,[5],inactive
same,Potency,[6],inactive
same,outcome,[7],inactive
c1ccc(CN2CCC3(CCCc4ccccc43)CC2)cc1,Potency,[3],inactive
same,Potency,[6],inactive
same,outcome,[7],inactive
N=C(N)c1ccc(N)cc1,Potency,[6],inactive
same,outcome,[7],inactive
COc1ccccc1N1CCN(CCCCN2C(=O)c3ccccc3C2=O)CC1,Potency,[3],inactive
same,Potency,[6],inactive
same,outcome,[7],inactive
S=C(S)N1CCCC1,Potency,[5],inactive
same,Potency,[6],inactive
same,outcome,[7],inactive
CC[C@@H]1Cc2cc(O)ccc2C2=C1c1ccc(O)cc1C[C@H]2CC,Potency,[4],12.6 µM (active)
same,Potency,[6],inactive
same,outcome,[7],inactive
O=c1[nH]c2ccccc2c2ccccc12,Potency,[3],inactive
same,Potency,[6],inactive
same,outcome,[7],inactive
N=C(N)SCCc1cnc[nH]1,Potency,[9],0.794 µM (active)
same,Potency,[4],inactive
same,Potency,[5],inactive
same,Potency,[6],inactive
same,outcome,[7],inactive
NCCNS(=O)(=O)c1cccc2c(Cl)cccc12,Potency,[4],inactive
same,Potency,[5],inactive
same,Potency,[6],inactive
same,outcome,[7],inactive
CCCCCCCCCCCCCCC[C@H](O)[C@H](N)CO,Potency,[9],12.6 µM (active)
same,Potency,[4],8.91 µM (active)
same,Potency,[5],inactive
same,Potency,[6],inactive
same,outcome,[7],inactive
CCN(CC)CCCCCCCCOC(=O)c1cc(OC)c(OC)c(OC)c1,Potency,[4],2.82 µM (active)
same,Potency,[5],2.82 µM (active)
same,Potency,[6],inactive
same,outcome,[7],inactive
COc1ccc(NC(=O)c2ccc(-c3ccc(-c4noc(C)n4)cc3C)cc2)cc1N1CCN(C)CC1,Potency,[9],10 µM (active)
same,Potency,[6],inactive
same,outcome,[7],inactive
Nc1ccc2c3c(cccc13)C(=O)NC2=O,Potency,[3],inactive
same,Potency,[6],inactive
same,outcome,[7],inactive
CCCOC(=O)c1c(-c2ccccc2)nc(CC)c(C(=O)SCC)c1CCC,Potency,[3],inactive
same,Potency,[5],inactive
same,Potency,[6],inactive
same,outcome,[7],inactive
C[C@H](O)C(=O)C1=Nc2c(nc(N)[nH]c2=O)NC1,Potency,[3],inactive
same,Potency,[5],inactive
same,Potency,[6],inactive
same,outcome,[7],inactive
Nn1nnc2ccccc21,Potency,[5],inactive
same,Potency,[6],inactive
same,outcome,[7],inactive
CCCCCCCC/C=C\CCCCCCCC(=O)NCCc1ccc(O)c(O)c1,Potency,[4],inactive
same,Potency,[5],inactive
same,Potency,[6],inactive
same,outcome,[7],inactive
Nc1ncnc2c1c(-c1ccc(Oc3ccccc3)cc1)cn2C1CCCC1,Potency,[5],inactive
same,Potency,[6],inactive
same,outcome,[7],inactive
Cc1cccc(C(=O)NCN2CCN(c3ccccc3C#N)CC2)c1,Potency,[4],inactive
same,Potency,[6],inactive
same,outcome,[7],inactive
COc1ccccc1N1CCN(CCN(C(=O)c2ccc(F)cc2)c2ccccn2)CC1,Potency,[3],inactive
same,Potency,[5],inactive
same,Potency,[6],inactive
same,outcome,[7],inactive
N=C(N)c1ccc(OCCCCCOc2ccc(C(=N)N)cc2)cc1 (tested in a mixture with another compound),outcome,[7],inactive
O=S(=O)(c1cccc2c(Cl)cccc12)N1CCCNCC1,Potency,[3],inactive
same,Potency,[5],inactive
same,Potency,[6],inactive
same,outcome,[7],inactive
CCCCOC(=O)NS(=O)(=O)c1sc(CC(C)C)cc1-c1ccc(Cn2c(CC)nc3c(C)cc(C)nc32)cc1,Potency,[5],inactive
same,Potency,[6],inactive
same,outcome,[7],inactive
NC(N)=NC(N)=Nc1cccc(Cl)c1,Potency,[5],inactive
same,Potency,[6],inactive
same,outcome,[7],inactive
c1ccc2c(c1)CC(N1CCN(c3cccc4c3OCCO4)CC1)C2,Potency,[3],inactive
same,Potency,[6],inactive
same,outcome,[7],inactive
O=c1oc(Cl)c(Cl)c2ccccc12,Potency,[4],inactive
same,Potency,[5],inactive
same,Potency,[6],inactive
same,outcome,[7],inactive
O=C(O)Cc1ccc(O)c(O)c1,Potency,[4],inactive
same,Potency,[6],inactive
same,outcome,[7],inactive
